Rows were chosen to be rich in hits. Some 6.9% of all compounds tested hit in one or more screens of this group.
NS3h inh CB = HCV NS3 helicase inhibitors, primary screen, biochemical, fluorescence polarization, ChemBridge library | inhibition, % at 100 µM | AID 687043, 2013 | NS3h Cy5-dT15 DNA binding | hit rate 1.6% among 16,000 | Hepatitis C virus NS3 helicase;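 active = inhibition above the average over every tested compound plus 3 SD, cut at about 40% in these data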
Cy5 interf NS3h = Cy5 fluorescence quenchers or enhancers, artefact control for HCV NS3 helicase inhibitor project, biochemical, ChemBridge library, Cy5 readout; Cy5-dT15 DNA with NS3h, fluorescence interference; actives lie on both sides; signal over control mean, under 1 quenches; hit rate 6% among 16,000; fluorescence interference ratio at 100 µM;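 active = compound fluorescence over control fluorescence at most 0.8, a quencher, or at least a set upper limit, an enhancer; inactive = ratio between 0.8 and the set upper limit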
Starred values were filed as active, the others as inactive.

SMILES	NS3h inh CB	Cy5 interf NS3h
COc1ccc(-n2c(O)c(C=Nc3ccc(Cl)cc3)c(=O)[nH]c2=O)cc1	7	0.78*
O=C(O)CCCC(=O)Nc1ccccc1	-9	0.89
Cc1nc(N=C(N)NC(=O)c2ccccc2N)nc2ccccc12	17	1.2*
Cc1ccc(C(=O)Nc2c(C(=O)Nc3ccccc3)cnn2-c2ccccc2)cc1	12	0.93
CCOc1ccc(C(=O)Nc2cccc([N+](=O)[O-])c2)cc1Cl	2	0.57*
CS(=O)(=O)c1ccc2nc(NC(=O)c3ccc(Cl)c(Cl)c3)sc2c1	-26	0.71*
COC(C)(C)C(=O)CC(=O)C(C)(C)C	-4	1
CCN(CC)c1ccc(NC(=O)c2ccc(I)cc2)cc1	16	1.3*
COc1ccc2c(c1)OCC/C2=N/OC(=O)c1ccc(C)cc1	20	1
CCOC(=O)c1c(-c2ccc(C)cc2)csc1NC(=O)C1CC1	8	1
CCN(CC)CCN1C(=O)C(O)=C(C(=O)/C=C/c2ccccc2)C1c1ccc(OC)cc1 (stereo not given)	26	1.2*
COc1cc(/C=N\Nc2ccnc3cc(Cl)ccc23)ccc1O	-29	0.34*
CCOc1ccc(NC(=O)COc2ccccc2)cc1	-2	1.1
O=c1[nH]c(/C=C\c2ccccc2Cl)c([N+](=O)[O-])c(=O)[nH]1	-9	0.9
CCCCNC(=O)/C(=C/c1ccc(-c2cccc([N+](=O)[O-])c2)o1)NC(=O)c1ccc(OC)cc1	12	0.99
O=C(Nc1ccc2nn(-c3cccc([N+](=O)[O-])c3)nc2c1)c1ccccc1Br	3	0.96
COc1ccc(C(=O)CSc2nc3ccccc3c(=O)[nH]2)cc1	1	1.1
CCOc1ccc(-c2cc(C)n3nc(C(=O)Nc4cc(OC)c(Cl)cc4OC)cc3n2)cc1	-9	1.1
CCc1ccccc1NC(=O)c1cc2n(n1)C(C(F)(F)F)CC(c1ccccc1)N2 (stereo not given)	6	1
Cc1cccc(N2C(=O)NC(=O)/C(=C/c3cc(Cl)c(O)c(Cl)c3)C2=O)c1	16	1
C=CCOc1c(I)cc(/C=C2/C(=O)NC(=O)N(c3ccc(OC)cc3)C2=O)cc1OC	8	1
COc1cc(/C=C2/SC(=S)N(CCC(=O)Nc3nnc(C)s3)C2=O)cc(OC)c1OC	0	0.94
COC1(/C(N)=C/C(=O)c2ccccc2)CCCCC1	-10	0.94
COc1ccc(NC(=O)CN(c2cccc([N+](=O)[O-])c2)S(=O)(=O)c2ccccc2)cc1	-2	1
Nc1nonc1C(=O)NCCNC(=O)c1cccc(Br)c1	14	0.71*
SMILES	NS3h inh CB	Cy5 interf NS3h
O=[N+]([O-])c1ccc(N2CCNCC2)cc1Sc1cccc2cccnc12	2	0.75*
Cc1ccccc1OCCn1cc(/C=C2/SC(=S)N(C)C2=O)c2ccccc21	1	0.97
O=C(O)c1cccc(-c2ccc(/C=C3\SC(=O)N(c4ccc(Cl)cc4)C3=O)o2)c1	19	0.76*
O=C(/C=C/c1ccc2c(c1)OCO2)Nc1ccccc1F	10	1.1
Cc1cc(C=Nc2ccccc2)c(O)s1	10	0.93
Cc1cc(Nc2cc(Cl)cc(Cl)c2)n2ncnc2n1	-1	0.91
O=C(/C=C/c1cccc(C(F)(F)F)c1)Nc1cccc2ncccc12	10	0.86
COc1ccc(C(=O)CC(c2ccc(C(C)C)cc2)S(=O)(=O)c2ccc(C)cc2)cc1 (stereo not given)	18	0.73*
O=C(Nc1nnc(Cc2ccc(Cl)cc2)s1)c1ccccc1F	25	0.7*
COc1cc(C2C3=C(CC(C)(C)CC3=O)OC3=C2C(=O)CC(C)(C)C3)cc(I)c1O	7	1.1
CC1CCCN(C(=O)c2ccccc2)C1 (stereo not given)	6	0.79*
Cc1ccc([N+](=O)[O-])cc1N[C@@H]1OC[C@@H](O)[C@H](O)[C@H]1O	-1	1.1
Cc1ccc(-c2nc3ccccn3c2NC(=O)c2ccc(Cl)cc2)cc1	13	0.9
O=C(Nc1ccc(/C=C/C(=O)c2cccs2)cc1)c1ccc(Br)cc1	-4	1
C=CCOC(=O)C1=C(C)NC(C)=C(C(=O)OCC=C)C1c1ccco1	29	0.73*
CC(C)=C1C(=O)NN(c2cccc(Br)c2)C1=O	6	1.1
O=C(CSc1cccc2cccnc12)OCC(=O)c1ccccc1	-10	0.93
CCOc1cc(/C=C2/SC(=S)N(C)C2=O)ccc1OCc1ccccc1Cl	12	1.2*
COC(=O)CN1C(=O)/C(=C/c2cc(OC)ccc2OC)SC1=S	10	1
COc1cccc(-n2c(O)c(C(c3ccccn3)c3c(O)n(-c4cccc(OC)c4)c(=O)[nH]c3=O)c(=O)[nH]c2=O)c1	7	0.93
C=CCN1C(=O)NC(=O)C(=Cc2ccc(C(C)C)cc2)C1=O	6	0.99
COc1cc(C(=O)Nc2c(C)cccc2C(C)C)c(Br)c(OC)c1OC	7	1.2*

Screens: PubChem, Milwaukee Institute for Drug Discovery
